This is a sample that favours compounds with a hit; in the whole collection about 4.7% have one here.
DAT uptake mod: changed human dopamine transporter uptake under cocaine IC80. Q01959. LLC-PK1 hDAT cells, [14C]-dopamine uptake with cocaine IC80; actives deviate in either direction. B-score at 10 µM. actives 1.3% (n = 110,000). AID 449768;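 active = Z score or B-score, a plate-position-corrected score, falls beyond the plate's 99.7% confidence bounds, in either direction; inactive = both scores lie inside the 99.7% bounds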
Pyk2 oligo antag: blocks oligomerization of human Pyk2 in cells | Q14289 | Q293 cells, Pyk2 FERM NanoBiT luminescence; active compounds read low | z-score (the deposit names both 25 µM and 10 µM) | actives 0.83% (n = 99,000);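 active = Z-score of -3 or lower, scaled per plate to the spread of control and sample wells; inactive = z-score above -3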;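 note: negative z-score means lost luminescence so less FERM oligomerization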
Plk1 PBD FP: blocks phosphopeptide binding to human Plk1 polo box domain | P53350 | Plk1 PBD phosphopeptide binding, fluorescence polarization | inhibition, %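 (tested at about 20 µM)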 | actives 0.13% (n = 97,000) | AID 693; in the data active = inhibition above about 34%, passing the limit was not always enough
Target sequence (P53350 whole entry, looked up, the tested form may be a part): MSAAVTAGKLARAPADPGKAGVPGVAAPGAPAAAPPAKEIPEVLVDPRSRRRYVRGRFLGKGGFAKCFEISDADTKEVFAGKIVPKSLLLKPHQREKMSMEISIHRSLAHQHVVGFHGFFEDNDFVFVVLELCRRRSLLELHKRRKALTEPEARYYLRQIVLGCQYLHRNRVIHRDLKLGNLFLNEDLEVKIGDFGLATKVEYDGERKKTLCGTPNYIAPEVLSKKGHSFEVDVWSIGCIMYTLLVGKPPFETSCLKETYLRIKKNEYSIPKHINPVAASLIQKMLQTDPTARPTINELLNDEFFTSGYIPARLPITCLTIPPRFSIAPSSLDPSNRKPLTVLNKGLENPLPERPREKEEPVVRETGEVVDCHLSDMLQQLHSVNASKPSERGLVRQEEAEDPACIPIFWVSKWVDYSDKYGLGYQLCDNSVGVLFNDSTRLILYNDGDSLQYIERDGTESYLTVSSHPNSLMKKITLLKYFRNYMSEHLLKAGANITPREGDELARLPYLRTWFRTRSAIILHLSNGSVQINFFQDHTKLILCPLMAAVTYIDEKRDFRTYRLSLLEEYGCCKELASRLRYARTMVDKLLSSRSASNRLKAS
PLK1 inh: blocks human PLK1 kinase activity; P53350; recombinant PLK1 kinase, TR-FRET peptide phosphorylation; inhibition, % at 10 µM; actives 0.53% (n = 97,000); AID 619;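 active = inhibition of 50% or more in the single-concentration screen; inactive = inhibition below 50%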
Cav3 T inh: human Cav3.2 channel inhibition, primary screen; O95180; Cav3.2-expressing cells, Fluo-4 calcium fluorescence FDSS; active compounds read low; B-score at 10 µM; actives 4% (n = 100,000);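 active = single-dose well whose peak fluorescence ratio is a statistical outlier from its plate by either plate-standardised score or position-corrected B-score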
SDO1 yeast rescue: sdo1-depleted yeast growth rescue | S. cerevisiae sdo1-depleted JHY4D growth rescue, OD600 30 h; active compounds read high; pdr5 snq2 efflux-pump mutant strain | z-score at 10 µM | actives 0.21% (n = 140,000) | AID 817;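 active = z-score above 3 at both the 24 hr and the 30 hr optical density reads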
Numbers stand for hits; . = inactive; / = not tested or not shown.

SMILES	DAT uptake mod	Pyk2 oligo antag	Plk1 PBD FP	PLK1 inh	Cav3 T inh	SDO1 yeast rescue
COC(=O)c1nn(-c2ccccc2)c(Cl)c1/C=N/OCc1ccc(C)cc1	1.61	.	.	.	.	.
CC(C)C[C@H](NC(=O)OC(C)(C)C)c1nnc(SCc2cccc(F)c2)o1	.	.	.	.	-3.4	.
Cc1ccc(NC(=O)CSc2ncn(-c3ccccc3)n2)cc1C	.	.	.	.	.	.
COc1ccc(OC)c(NC(=O)CN(c2ccc(C(C)C)cc2)S(=O)(=O)c2c(C)noc2C)c1	.	/	.	.	-4.46	.
COc1ccc(-c2cc(C(=O)N3CCN(C(c4ccccc4)c4ccccc4)CC3)no2)cc1	.	.	.	.	.	.
Cc1nc(SC(C(=O)c2ccccc2)c2ccccc2)nc2ccccc12 (stereo not given)	/	/	/	/	/	.
Cc1nc(N)nc(-c2ccccc2O)n1	.	.	.	.	.	.
Cc1cccc(-c2cc3nc4c(c(N5CCCC(O)C5)n3n2)CCC4)c1 (stereo not given)	3.4	.	.	.	.	.
Cn1c(/N=C/c2cc(Cl)ccc2O)nc2ccccc21	.	/	.	.	-4.83	.
CCC(=O)Nc1nc(-c2ccccc2)ns1	.	.	.	.	.	.
O=C(N/N=C/c1cccc([N+](=O)[O-])c1)C1CC(=O)N(c2ccc(Cl)cc2)C1 (stereo not given)	.	.	.	.	.	.
CC(=O)Oc1ccc(C(=O)Nc2cc(NC(=O)c3ccc(OC(C)=O)cc3)cc(C(=O)NC(C)(C)C)c2)cc1	/	/	/	/	/	.
Cc1oc2c(c1C(=O)c1ccc(Cl)cc1)C(=O)C(=O)c1ccccc1-2	/	-3.6	.	.	/	.
CC1CN(C(=O)/C(C#N)=C2\N=C(NC(=O)c3ccccc3Cl)c3ccccc32)CC(C)O1 (stereo not given)	/	/	/	/	/	.
O=C(CN1CCN(c2ccc(Cl)cc2)CC1)Nc1ccc(F)cc1	.	.	.	.	-4.5	.
CSCSC1=C(C#N)C(c2ccc(Cl)cc2)C(C(C)=O)=C(C)N1 (stereo not given)	.	/	.	.	-5.5	.
CCC(Sc1nnnn1-c1ccccc1)C(=O)NC(C)c1ccccc1 (stereo not given)	.	.	.	.	-4.85	.
Cc1ccc(C(=O)c2coc3c2C(=O)C(=O)c2ccccc2-3)cc1	.	.	.	.	.	.
CC(=O)n1cc([C@H]2C=C(C(=O)N3CCN(Cc4ccccc4)CC3)O[C@@H](OCCCCO)C2)c2ccccc21	2.87	/	/	/	.	/
Cc1ccc(C(=O)NCCCN2CCOCC2)cc1	.	.	.	.	.	/
COc1ccc(OC)c(NC(=O)CSc2nc3ccccc3c(=O)n2CCNC(C)=O)c1	.	.	.	.	3.59	.
Cc1ccc(C2c3c(-c4ccccc4O)n[nH]c3C(=O)N2Cc2ccncc2)cc1 (stereo not given)	.	.	.	.	.	.
CC(C)(C)n1nc2c(c1NC(=O)c1ccc(S(=O)(=O)N3CCCC3)cc1)CSC2	.	.	.	.	-3.47	.
CN(C)[C@@H]1CCC[C@@H]1OC(=O)C(c1ccccc1)c1ccccc1	/	/	/	/	/	.
CCc1ccc(CSc2nccn2-c2ccccc2)cc1	.	.	.	.	-5.4	.
SMILES	DAT uptake mod	Pyk2 oligo antag	Plk1 PBD FP	PLK1 inh	Cav3 T inh	SDO1 yeast rescue
CNC(=O)CCn1nc(-c2ccccc2)c2ccccc2c1=O	.	.	.	.	.	.
COc1ccc(CNC(=O)C(C)NC(=O)c2cc3ccccc3o2)cc1 (stereo not given)	-1.7	.	.	.	.	.
O=C(COC(=O)c1cccc(S(=O)(=O)N2CCOCC2)c1)Nc1nc(-c2ccccc2Cl)cs1	.	.	.	.	-5	.
O=c1c2ccccc2nc(SCc2cn3ccsc3n2)n1-c1ccc(F)cc1	.	-3.26	.	.	.	.
CC(=O)N1c2ccccc2C(C)(c2ccccc2)CC1(C)C (stereo not given)	.	.	.	.	-4.99	.
CCN(CC)CCP(=O)(c1ccccc1)c1ccccc1	.	.	.	.	-4	.
O=C(NNC(=O)C1CC2CCC1C2)c1sc2ccccc2c1Cl (stereo not given)	/	/	/	/	/	.
CCCCNC(=S)NNC(=O)c1cccnc1	-8.25	.	.	.	.	.
C#CCN1C(=O)C(O)(CC(=O)c2ccc3c(c2)OCCO3)c2ccccc21 (stereo not given)	.	/	.	.	-3.8	.
Cn1c(/N=C/c2cccs2)nc2ccccc21	.	.	.	.	2.97	.
CC(=O)C1=C(C)NC(SCC(=O)c2ccccc2)=C(C#N)C1c1ccco1 (stereo not given)	.	/	.	.	.	.
COc1ccc(S(=O)(=O)N(CC(=O)N/N=C/c2cccs2)c2ccc(C)cc2)cc1OC	.	.	.	.	-6.1	.
CC(=O)Oc1ccc2c(=O)c(-c3ccccc3)c(C)oc2c1	.	/	/	/	-4.55	/
CC(C)(C)NC(=O)CSc1nc(O)cc(=O)[nH]1	/	/	/	/	/	.
Cc1ccc2cc(CN(Cc3nnnn3C3CCCCC3)CC3CCCO3)c(=O)[nH]c2c1 (stereo not given)	.	.	.	.	-2.6	.
Cc1ccc(NC(=O)CCSc2nnnn2-c2ccc3c(c2)OCO3)cc1C	.	.	.	.	-5.07	.
CC(C)CC(=O)Nc1c2c(nn1-c1ccc(F)cc1)CSC2	/	/	/	/	/	.
C/C(CC(=O)NC1CCCC1)=N\NC(=O)c1ccc([N+](=O)[O-])c(Cl)c1	/	/	/	/	/	.
CSc1nc(N)nc(SCCS(=O)(=O)c2ccc(Cl)cc2)c1C#N	6.07	.	.	.	.	.
Cc1[nH]c2ccccc2c1SCCNC(=O)c1ccc(Br)o1	.	.	.	.	-4.14	.
Nc1nc(C2CCCN2S(=O)(=O)c2ccc(Cl)cc2)cs1 (stereo not given)	.	-3.2	.	.	.	.
Cc1ccccc1N(C)S(=O)(=O)c1ccc2[nH]cc(C(=O)NCC3CCCO3)c(=O)c2c1 (stereo not given)	.	-3.17	/	/	.	.
CCOc1ccc(C2OC34CCCCC3C(C#N)(C#N)C2(C#N)C(=N)O4)cc1OC (stereo not given)	.	.	.	.	.	5.7
CCOC(=O)C1=C(c2ccccc2)NC(SCC(=O)Nc2ccccc2C)=C(C#N)C1c1ccco1 (stereo not given)	.	-3.7	.	.	-7.45	.
Brc1ccc(-c2nc3ncccn3c2NC2CCCCC2)o1	.	.	.	.	.	.
O=P(O)(O)CCP(=O)(c1ccccc1)c1ccccc1	-2.49	.	.	.	.	.
COc1ccc(-n2c(COc3ccc(Cl)cc3)nnc2SCc2ccc(C#N)cc2)cc1	.	.	.	.	-4.26	.
Cc1[nH]c2ccccc2c1C(=O)C(=O)N1CCCc2ccccc21	/	/	/	/	/	.
O=C(CSc1ccccc1)N(c1ccc(Br)cc1)c1nccs1	/	/	/	/	/	.
CC1(c2nnc(-c3ccc(F)cc3)o2)CC(c2ccccc2)=NO1 (stereo not given)	.	/	/	/	.	/
